Assay results as given in PubChem BioAssay (Tox21).
Results filed as inconclusive are left out. Active and inactive are the calls of the source. Unless noted, the call rests on the fitted dose curve; in most records, active means well fitted curve in the direction sought with a large enough effect in the repeat runs; inconclusive means weak or mixed curves; inactive means no such curve, though single readings can be large; an effect the other way counts as inactive or inconclusive.

Columns and labels:
[1] = molecular target: Thyrotropin receptor (Homo sapiens) (UniProt P16473); experiment: qHTS assay to identify small molecule agonists of the thyroid stimulating hormone receptor (TSHR) signaling pathway (AID 1224843; calls by dose curve; further: nearly all actives have a fitted effect of over 45% in size)
Sequence of Thyrotropin receptor (Homo sapiens) (P16473 whole entry, looked up): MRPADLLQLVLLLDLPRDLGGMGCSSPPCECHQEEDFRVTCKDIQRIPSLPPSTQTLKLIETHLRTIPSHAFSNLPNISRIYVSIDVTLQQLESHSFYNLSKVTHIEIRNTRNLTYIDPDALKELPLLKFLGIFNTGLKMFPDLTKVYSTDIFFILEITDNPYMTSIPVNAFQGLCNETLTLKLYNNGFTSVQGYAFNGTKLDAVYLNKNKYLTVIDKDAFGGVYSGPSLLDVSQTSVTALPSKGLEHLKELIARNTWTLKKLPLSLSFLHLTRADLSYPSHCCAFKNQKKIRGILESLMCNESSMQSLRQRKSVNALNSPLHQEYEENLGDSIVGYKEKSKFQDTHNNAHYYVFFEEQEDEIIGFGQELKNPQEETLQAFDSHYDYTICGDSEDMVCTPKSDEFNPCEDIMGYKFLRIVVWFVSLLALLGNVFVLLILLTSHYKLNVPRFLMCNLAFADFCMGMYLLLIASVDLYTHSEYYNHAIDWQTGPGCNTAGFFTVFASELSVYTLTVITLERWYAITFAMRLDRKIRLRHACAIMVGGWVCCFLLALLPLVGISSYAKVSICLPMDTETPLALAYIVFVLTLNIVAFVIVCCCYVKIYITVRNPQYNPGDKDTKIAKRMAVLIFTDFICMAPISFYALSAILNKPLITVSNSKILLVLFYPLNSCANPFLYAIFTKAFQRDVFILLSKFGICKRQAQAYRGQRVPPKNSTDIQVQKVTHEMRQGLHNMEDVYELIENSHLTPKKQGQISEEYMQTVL
Method in brief: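 HEK293/TSHR, 800 cells/well; cpd 30 min RT; add cAMP-d2 + anti-cAMP-cryptate, 1 h RT; fluorescence read on plate reader. 15-pt titration, n=3.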

[2] = qHTS assay to identify small molecule agonists of the hypoxia (HIF-1) signaling pathway - cell viability counter screen (AID 1224844; calls by dose curve; further: nearly all actives have a fitted effect of over 50% in size)
Method in brief: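 Same wells as the HIF-1 reporter screen; ME-180 cells carrying HRE-bla, 17 hr treatment at 37C; CellTiter-Glo luminescence read after 30 min at room temperature.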

[3] = qHTS assay to identify small molecule agonists of the hypoxia (HIF-1) signaling pathway (AID 1224846; active means well fitted activation curve with a large enough effect in the signal ratio in the repeat runs, not every such curve was filed as active; the % refers to the signal ratio)
Method in brief: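 In ME-180 cells bearing an HRE-bla construct, 17 h treatment with DMSO-dissolved compounds at 37C was followed by CCF4-AM loading to quantify reporter induction.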

[4] = qHTS assay to identify small molecule agonists of H2AX - cell viability counter screen (AID 1224847; calls by dose curve; further: top concentration of the series differs between compounds; nearly all actives have a fitted effect of over 30% in size)
Method in brief: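 Cells plated first: CHO-K1, 1000 per well in 10% FBS medium, incubated overnight at 37C. Then 15-point compound titration added (final DMSO 0.76%) for 3 hr. Finally CellTiter-Glo added and luminescence read.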

[5] = qHTS RealTime-Glo MT Cell Viability Assay in HepG2 cells - 24 hour (AID 1224867); further: nearly all actives have a fitted effect of over 50% in size
Method in brief: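 Cell number in HepG2 cultures estimated from NanoLuc luminescence generated by metabolic reduction of a prosubstrate by living cells. The homogeneous, nonlytic format allowed repeated reads at 0, 8, 16, 24, 32 and 40 h of compound exposure.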

[6] = qHTS RealTime-Glo MT Cell Viability Assay in HEK293 cells - 32 hour (AID 1224868); further: top concentration of the series differs between compounds; nearly all actives have a fitted effect of over 50% in size
Method in brief: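 Homogeneous bioluminescent viability format in HEK293 cells (600 cells/well). Following 5 h at 37 C/5% CO2, 23 nL compound was pintooled; the signal was measured repeatedly during 40 h incubation.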

[7] = A CellTox Green Cytotoxicity Assay to monitor cytotoxicity in HEK293 cells - 0 hour (AID 1224869); further: nearly all actives have a fitted effect of over 50% in size
Method in brief: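 Homogeneous no-lysis format: HEK293 cell suspension mixed with CellTox Green reagent, seeded, incubated 5 h at 37 C/5% CO2, then dosed by pintool with compound in DMSO.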

[8] = qHTS assay to identify small molecule agonists of H2AX (AID 1224845; active means well fitted activation curve with a large enough effect in the signal ratio in the repeat runs, not every such curve was filed as active; the % refers to the signal ratio)
Method in brief: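 Wild-type CHO-K1 cells, plated overnight, exposed 3hr at 37C to 15 concentrations (0.76% DMSO final). Lysed, then HTRF anti-pH2AX (S139) cryptate and anti-H2AX-d2 antibodies, 24 hr room temperature; 665/620 nm emission read.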

[9] = qHTS assay to identify small molecule antagonists of the estrogen related receptor (ERR) signaling pathway from Tox21 library (AID 1224848); further: nearly all actives have a fitted effect of over 50% in size; further: potency means the concentration at half of the fitted maximal effect
Method in brief: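 Compounds dissolved in DMSO are pin-transferred onto ERR reporter cells (2,000 per well) that have settled for 6 h at 37 C. Plates then incubate 18 h at 37 C before ONE-Glo luciferase reagent and a luminescence read 30 min later.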

[10] = qHTS assay to identify small molecule agonists of the estrogen related receptor (ERR) signaling pathway from Tox21 library (AID 1224849; calls by dose curve; further: nearly all actives have a fitted effect of over 15% in size); conditions: ERR reporter cell line, ONE-Glo luciferase, 18 h; at 92.4 µM (top of the series) unless noted
Method in brief: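 Reporter cells (ERR, NTP source) treated with Tox21 10K compounds 18 h, 37 C. Readout: ONE-Glo luminescence, 30 min RT.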
On the % scale 0 is the no-effect control and ±100 the full control effect.

CC(C)(C)CC(C)(C)N
inactive: outcome [1] | Potency [2] | outcome [3] | Potency [4] | outcome [5] | Potency [6] | Potency [7]

NC(N)=NS(=O)(=O)c1ccc(N)cc1
inactive: outcome [1] | Potency [2] | outcome [8] | Potency [4] | outcome [5] | Potency [6] | Potency [7]

Cn1ccc2cc3c(cc21)CCN3C(=O)Nc1cccnc1
inactive: activation [1] 14.6% [at 19 µM] | activity change, negative = cytotoxicity [2] -7.99% [at 15.8 µM] | activation [3] -0.619% [at 15.8 µM] | activity change, negative = cytotoxicity [4] 1.26% [at 31.6 µM] | activity change, negative = cytotoxicity [5] -2.41% [at 15.8 µM] | activity change, negative = cytotoxic [6] -7.77% [at 15.8 µM] | cytotoxicity [7] -3.51% [at 15.8 µM]

CCO[Si](C)(OCC)OCC
inactive: outcome [1] | Potency [2] | outcome [3] | Potency [4] | Potency [9] | activity change, positive = activation [10] 4.4% | outcome [5] | Potency [6] | Potency [7]

CC1=CC(C)C(C=O)C(C)C1 (configuration not stated)
inactive: outcome [1] | Potency [2] | outcome [3] | Potency [4] | outcome [5] | Potency [6] | Potency [7]

C=CC(=O)N1CCOCC1
inactive: outcome [1] | Potency [2] | outcome [3] | Potency [9] | activity change, positive = activation [10] 4.07% | outcome [5] | Potency [6] | Potency [7]

CCOC(=O)Cn1c(=O)sc2cccc(Cl)c21
inactive: Potency [2] | outcome [8] | outcome [3] | Potency [4] | Potency [9] | activity change, positive = activation [10] -12% | Potency [6] | Potency [7]

C1COCCO1
inactive: Potency [2] | outcome [8] | outcome [3] | Potency [4] | Potency [9] | activity change, positive = activation [10] 5.15% | Potency [6] | Potency [7]

C1=C\CC/C=C\CC/C=C\CC/1
inactive: Potency [2] | outcome [8] | outcome [3] | Potency [4] | Potency [9] | activity change, positive = activation [10] 2.93% | outcome [5] | Potency [6] | Potency [7]

CC(CCO)CCCC(C)(C)O (configuration not stated)
inactive: Potency [2] | outcome [8] | outcome [3] | Potency [4] | outcome [5] | Potency [6] | Potency [7]

CCC(C(=O)NC(N)=O)c1ccccc1 (configuration not stated)
inactive: outcome [1] | Potency [2] | outcome [3] | Potency [9] | activity change, positive = activation [10] -3.04% | outcome [5] | Potency [6] | Potency [7]

CNC(=O)c1c(I)c(NC(=O)CCCCC(=O)Nc2c(I)c(C(=O)O)c(I)c(C(=O)NC)c2I)c(I)c(C(=O)O)c1I
inactive: Potency [2] | outcome [8] | outcome [3] | Potency [4] | Potency [9] | activity change, positive = activation [10] 8.83% [at 42.5 µM] | outcome [5] | Potency [6] | Potency [7]

CCCCCCOC(=O)c1ccccc1O
inactive: Potency [2] | outcome [8] | outcome [3] | Potency [4] | Potency [9] | activity change, positive = activation [10] 8.56% | outcome [5] | Potency [6] | Potency [7]

CCCCCCCCCCCCCCCCCC(=O)OCCCCCCCCCCCCCC(C)C
inactive: outcome [1] | Potency [2] | outcome [3] | Potency [4] | Potency [6] | Potency [7]

CCC(C)OC(=O)N1CCCCC1CCO (configuration not stated)
inactive: Potency [2] | outcome [8] | outcome [3] | Potency [4] | Potency [9] | activity change, positive = activation [10] 2.44% | outcome [5] | Potency [6] | Potency [7]

CCCC(C)C(=O)O (configuration not stated)
active: Potency [9] 52.3 µM
inactive: outcome [1] | outcome [8] | outcome [3] | Potency [4] | activity change, positive = activation [10] -46.3% | outcome [5] | Potency [6] | Potency [7]

CC(C)CCOC(=O)CC(C)C
inactive: Potency [2] | outcome [8] | outcome [3] | Potency [4] | outcome [5] | Potency [6]

CC(=O)CCc1ccc(O)cc1
inactive: outcome [1] | Potency [2] | outcome [3] | Potency [6] | Potency [7]

CC/C=C\CCCCO
inactive: Potency [2] | outcome [8] | outcome [3] | Potency [4] | outcome [5] | Potency [6] | Potency [7]

CCc1cc(S(=O)(=O)O)c2cc(C(C)C)cccc1-2
inactive: outcome [1] | Potency [2] | outcome [3] | Potency [4] | Potency [6] | Potency [7]

c1ccc(SCCSc2ccccc2)cc1
active: activity change, positive = activation [10] 69.4%
inactive: Potency [2] | outcome [8] | outcome [3] | Potency [4] | Potency [9] | outcome [5] | Potency [6] | Potency [7]

CN(C)CCn1nnnc1SCC1=C(C(=O)O)N2C(=O)[C@@H](NC(=O)Cc3csc(N)n3)[C@H]2SC1
inactive: outcome [1] | Potency [2] | outcome [5] | Potency [6] | Potency [7]

CCCCCN(CCCCC)C(=O)C(CCC(=O)O)NC(=O)c1ccc(Cl)c(Cl)c1 (configuration not stated)
inactive: outcome [1] | outcome [8] | Potency [4] | outcome [5] | Potency [6] | Potency [7]

CCN(CC)S(=O)(=O)c1ccc(C(=O)O)cc1
inactive: outcome [1] | Potency [2] | outcome [3] | Potency [4] | Potency [7]

CCCCc1ccc(N)cc1
inactive: outcome [1] | Potency [2] | outcome [3] | Potency [4] | outcome [5] | Potency [7]
